The results in this text go back to PubChem BioAssay (NCATS).

A short description of assay [1]: qHTS Assay for Identifying Gametocytocidal Compounds (AID 743244).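 Note: % is set by controls: 0 for no effect and ±100 for the full control effect; actives lower the fluorescent signal which means gametocytes are killed.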 Conditions: P. falciparum 3D7 stage III-V gametocytes, alamarBlue, 72 h; max response: stronger effect = lower value. Put shortly: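 Stage III–V gametocytes of P. falciparum 3D7 were seeded at 20,000 cells/well onto pre-dispensed compounds. After 72 h, 37 °C, 5% CO2, alamarBlue was added for another 24 h.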
A general note: qHTS replaces the single test concentration by a dilution series.

Assay [2] is described as follows: P-glycoprotein substrates identified in KB-8-5-11 adenocarcinoma cell line, qHTS therapeutic library screen (AID 1346987). Note: % is set by controls: 0 for no effect and ±100 for the full control effect; nearly all actives have a fitted effect of over 65% in size. The method, boiled down: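 Compounds are pinned in dose-response onto KB-8-5-11 cells (500 cells/well, colchicine-free medium) and left 72 h at 37 degree C. CellTiter-Glo luminescence then yields AC50 values.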
The subject of assay [3] is KB-3-1. Description: Cytotoxic Profiling of Annotated Libraries Using Quantitative High-Throughput Screening (AID 1296008). Note: % is set by controls: 0 for no effect and ±100 for the full control effect; nearly all actives have a fitted effect of over 60% in size. Conditions: Five cell lines viability, CellTiter-Glo ATP luminescence, 48-72 h; max response: stronger effect = lower value. The method, boiled down:
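Cells exposed to compounds for 48 or 72 hr at 37 degrees Celsius. Viability read as ATP-coupled luminescence with CellTiter-Glo after 10 min at room temperature.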
(In general: In ATP-based viability assays light output follows the ATP content of the culture.)

The nature of assay [4]: Drug repurposing screens with cells derived from glioblastoma tumor samples (AID 1345199). Note: % is set by controls: 0 for no effect and ±100 for the full control effect; nearly all actives have a fitted effect of over 40% in size. The following applies: GBM patient neurospheres viability, ATP luminescence, 48 h; Potency: tumour line A; series mostly up to 45.9 µM. Put shortly:
(§1)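 Primary testing used CD133+ neurospheres from four GBM patients, seven concentrations, 48 h exposure and ATP-based viability; confirmation added three slower-growing patient lines.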

In assay [5] the test system is astro. The description is as above. Conditions: viability, ATP luminescence, 48 h; series mostly up to 45.9 µM. The method, boiled down:
as §1

Assay [6] concerns the target Cytochrome P450 2D6 (Homo sapiens) (UniProt P10635). The experiment in a line: Cytochrome P450 family 2 subfamily D member 6 (CYP2D6) small molecule antagonists: luciferase biochemical (cell-free) qHTS assay (AID 1645840; active = well fitted curve in the direction sought with a large enough effect in the repeat runs; an effect the other way counts as inactive or inconclusive; note: % is set by controls: 0 for no effect and ±100 for the full control effect; nearly all actives have a fitted effect of over 55% in size). The method, boiled down:
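P450-Glo CYP2D6 system: proluciferin substrate converted by enzyme to luciferin, read by luminescence proportional to activity. Enzyme-substrate mix with compound 10 min at room temperature, then NADPH regeneration 1 h before detection reagent.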

The target of assay [7] is Cytochrome P450 3A4 (Homo sapiens) (UniProt P08684). Description: Cytochrome P450 family 3 subfamily A member 4 (CYP3A4) small molecule antagonists: luciferase qHTS assay (AID 1645841; active = well fitted curve in the direction sought with a large enough effect in the repeat runs; an effect the other way counts as inactive or inconclusive; note: nearly all actives have a fitted effect of over 45% in size). The method, boiled down: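 P450-Glo CYP3A4 enzyme with proluciferin substrate preincubated 10 min with compound at room temperature, then NADPH regeneration 1 h. Luciferin detection reagent added for 20 min; luminescence recorded. Ketoconazole positive control.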

The target in assay [8] is Cytochrome P450 2C9 (Homo sapiens) (UniProt P11712). Description: Cytochrome P450 family 2 subfamily C member 9 (CYP2C9) small molecule antagonists: luciferase biochemical (cell-free) qHTS assay (AID 1645842; active = well fitted curve in the direction sought with a large enough effect in the repeat runs; an effect the other way counts as inactive or inconclusive; note: % is set by controls: 0 for no effect and ±100 for the full control effect; nearly all actives have a fitted effect of over 55% in size). Put shortly: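 P450-Glo CYP2C9 system: proluciferin substrate with enzyme in mix containing 0.4% BSA, 10 min at room temperature, then NADPH regeneration solution added and incubated 1 h at 37C. Detection reagent stopped reaction; luminescence read after 20 min as RLU.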

A short description of assay [9]: qHTS for Inhibitors of the Functional Ribonucleoprotein Complex (vRNP) of Lassa (LASV) Arenavirus: LASV Primary Screen - GLuc reporter signal (AID 1347082; calls by dose curve; tested in HEK293 reporter line; note: % is set by controls: 0 for no effect and ±100 for the full control effect; nearly all actives have a fitted effect of over 60% in size).
A short description of assay [10]: qHTS for Inhibitors of the Functional Ribonucleoprotein Complex (vRNP) of Lassa (LASV) Arenavirus: Viability assay - alamar blue signal for LASV Primary Screen (AID 1347083; calls by dose curve; tested in HEK293 reporter line; note: % is set by controls: 0 for no effect and ±100 for the full control effect; nearly all actives have a fitted effect of over 80% in size).
Assay [11] is described as follows: qHTS for Inhibitors of the Functional Ribonucleoprotein Complex (vRNP) of Lymphocytic Choriomeningitis Arenaviruses (LCMV): Viability assay - alamar blue signal for LCMV Primary Screen (AID 1347085; calls by dose curve; tested in HEK293 reporter line; note: % is set by controls: 0 for no effect and ±100 for the full control effect; nearly all actives have a fitted effect of over 80% in size).
In assay [12] the target is Nucleoprotein (Lymphocytic choriomeningitis virus (strain Armstrong)) (UniProt P09992). Description: qHTS for Inhibitors of the Functional Ribonucleoprotein Complex (vRNP) of Lymphocytic Choriomeningitis Arenaviruses (LCMV): LCMV Primary Screen - GLuc reporter signal (AID 1347086; calls by dose curve; note: % is set by controls: 0 for no effect and ±100 for the full control effect; nearly all actives have a fitted effect of over 70% in size).
Assay [13] is described as follows: Primary qHTS for inhibitors of SARS-S pseudo-typed particle cell entry (AID 1479145; calls by dose curve; note: nearly all actives have a fitted effect of over 45% in size).
The nature of assay [14]: Primary qHTS for Huh7 cytotoxicity: counterscreen for inhibitors of MERS-S pseudotyped particle cell entry (AID 1479147; calls by dose curve). Conditions: outcome: dose series up to 57.1 µM unless noted.
A short description of assay [15]: Primary qHTS for inhibitors of MERS-S pseudo-typed particle cell entry (AID 1479149; calls by dose curve; note: nearly all actives have a fitted effect of over 60% in size).
Assay [16] in a line: Primary qHTS for Vero E6 cytotoxicity: counterscreen for inhibitors of SARS-S pseudo-typed particle cell entry (AID 1479150; calls by dose curve). Conditions: outcome: dose series up to 57.1 µM unless noted.
The nature of assay [17]: Cytotoxicity counterscreen for inhibitors of SARS-CoV-2 cell entry (AID 1645845; calls by dose curve; note: nearly all actives have a fitted effect of over 50% in size). The method, boiled down:
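Counterscreen run in the same HEK293-ACE2 line as the pseudotyped-particle entry assay, without particles. Viability after 48 h at 37 C was read as ATP luminescence, scaled between cell-containing and cell-free wells.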
On the technique in general: Counterscreens check selectivity or assay interference.

The nature of assay [18]: Primary qHTS to identify inhibitors of SARS-CoV-2 cell entry (AID 1645846; calls by dose curve; note: nearly all actives have a fitted effect of over 45% in size). Conditions: activity change, negative = inhibition: at 57.1 µM (top of the series) unless noted. The method, boiled down:
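Entry measured by luciferase signal 48 h after adding SARS-CoV-2-S pseudotyped MLV particles to HEK293-ACE2 cells preincubated 1 h with compounds. Normalisation: bald particles and spike particles.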

Assay [19] has as its target Glutathione peroxidase 1 (Homo sapiens) (UniProt P07203). The experiment in a line: Primary qHTS Assay for Inhibitors of Recombinant Selenoprotein Glutathione Peroxidase 1 (GPX1) (AID 1845191). Note: % is set by controls: 0 for no effect and ±100 for the full control effect; nearly all actives have a fitted effect of over 65% in size. The method, boiled down: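 GR-coupled readout: NADPH consumption tracked by fluorescence, ex 340/em 450 nm, at t=0 and after 15 min at RT. Final mix 10 nM GPX1, 1 mM GSH, 0.5 mM CHP, 0.5 mM NADPH, 100 nM GR, 0.01% BSA, following 30 min enzyme–compound preincubation.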

Assay [20] deals with Phospholipid hydroperoxide glutathione peroxidase GPX4 (Homo sapiens) (UniProt P36969). Description: Primary qHTS Assay for Inhibitors of Recombinant Selenoprotein Glutathione Peroxidase 4 (GPX4) (AID 1845192). For activity change, negative = inhibition: % is set by controls: 0 for no effect and ±100 for the full control effect. Note: nearly all actives have a fitted effect of over 65% in size. The method, boiled down:
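Steps: GPX4 plus compound, 30 min RT; add GR/GSH/NADPH master mix; start with cumene hydroperoxide; read 340/450 nm fluorescence at 0 and 15 min. Finals were 200 nM GPX4, 1 mM GSH, 0.5 mM CHP, 0.5 mM NADPH, 100 nM GR.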

The structures appear in SMILES notation. Results filed as inconclusive are left out. Active and inactive are the calls of the source. Unless noted, calls come from the whole dose curve; as a rule, active = well fitted curve in the direction sought with a large enough effect; inconclusive = small, poorly fitted or top-dose-only effect, or another doubt; inactive = no such curve, though single readings can be large; an effect the other way counts as inactive or inconclusive.

Phospholipid hydroperoxide glutathione peroxidase GPX4 (Homo sapiens), sequence (P36969 whole entry, looked up): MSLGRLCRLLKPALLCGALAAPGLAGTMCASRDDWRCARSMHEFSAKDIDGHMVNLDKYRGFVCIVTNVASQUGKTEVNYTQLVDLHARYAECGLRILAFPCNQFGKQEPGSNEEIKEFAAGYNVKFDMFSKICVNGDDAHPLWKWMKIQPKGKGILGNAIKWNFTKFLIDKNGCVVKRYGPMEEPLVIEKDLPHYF
Glutathione peroxidase 1 (Homo sapiens), sequence (P07203 whole entry, looked up): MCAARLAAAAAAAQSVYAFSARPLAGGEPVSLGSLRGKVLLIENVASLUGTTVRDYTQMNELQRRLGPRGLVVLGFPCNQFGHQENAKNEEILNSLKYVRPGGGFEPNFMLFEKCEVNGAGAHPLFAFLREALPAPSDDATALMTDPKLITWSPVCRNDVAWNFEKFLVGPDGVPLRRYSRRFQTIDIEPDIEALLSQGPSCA
Cytochrome P450 2C9 (Homo sapiens), sequence (P11712 whole entry, looked up): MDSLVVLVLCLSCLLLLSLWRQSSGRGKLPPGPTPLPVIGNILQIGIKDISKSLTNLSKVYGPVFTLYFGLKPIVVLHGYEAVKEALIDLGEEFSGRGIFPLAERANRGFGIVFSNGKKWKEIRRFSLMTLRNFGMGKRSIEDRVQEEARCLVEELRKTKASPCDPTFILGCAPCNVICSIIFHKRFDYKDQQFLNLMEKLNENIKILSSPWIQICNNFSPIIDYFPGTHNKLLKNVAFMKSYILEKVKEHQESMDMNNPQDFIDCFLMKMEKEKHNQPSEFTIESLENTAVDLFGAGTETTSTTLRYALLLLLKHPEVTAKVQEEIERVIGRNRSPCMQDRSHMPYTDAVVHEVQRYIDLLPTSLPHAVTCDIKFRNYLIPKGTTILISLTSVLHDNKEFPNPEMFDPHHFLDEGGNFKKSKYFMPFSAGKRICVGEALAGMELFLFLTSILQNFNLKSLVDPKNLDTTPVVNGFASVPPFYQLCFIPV
Nucleoprotein (Lymphocytic choriomeningitis virus (strain Armstrong)), sequence (P09992 whole entry, looked up): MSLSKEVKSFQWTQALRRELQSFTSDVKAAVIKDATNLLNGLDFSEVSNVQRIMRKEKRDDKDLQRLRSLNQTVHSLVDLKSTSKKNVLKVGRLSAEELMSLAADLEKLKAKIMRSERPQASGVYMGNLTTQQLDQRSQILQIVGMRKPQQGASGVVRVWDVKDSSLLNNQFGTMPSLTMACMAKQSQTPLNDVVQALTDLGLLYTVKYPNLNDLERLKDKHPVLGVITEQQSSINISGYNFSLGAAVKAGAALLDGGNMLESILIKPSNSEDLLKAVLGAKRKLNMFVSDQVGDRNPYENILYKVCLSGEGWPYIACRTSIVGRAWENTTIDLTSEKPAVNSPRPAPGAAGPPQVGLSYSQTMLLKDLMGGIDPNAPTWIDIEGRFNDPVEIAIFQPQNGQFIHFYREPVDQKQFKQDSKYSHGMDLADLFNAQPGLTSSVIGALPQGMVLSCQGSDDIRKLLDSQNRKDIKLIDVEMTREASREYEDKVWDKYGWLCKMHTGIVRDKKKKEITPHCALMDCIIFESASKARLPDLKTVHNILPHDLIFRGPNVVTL
Cytochrome P450 2D6 (Homo sapiens), sequence (P10635 whole entry, looked up): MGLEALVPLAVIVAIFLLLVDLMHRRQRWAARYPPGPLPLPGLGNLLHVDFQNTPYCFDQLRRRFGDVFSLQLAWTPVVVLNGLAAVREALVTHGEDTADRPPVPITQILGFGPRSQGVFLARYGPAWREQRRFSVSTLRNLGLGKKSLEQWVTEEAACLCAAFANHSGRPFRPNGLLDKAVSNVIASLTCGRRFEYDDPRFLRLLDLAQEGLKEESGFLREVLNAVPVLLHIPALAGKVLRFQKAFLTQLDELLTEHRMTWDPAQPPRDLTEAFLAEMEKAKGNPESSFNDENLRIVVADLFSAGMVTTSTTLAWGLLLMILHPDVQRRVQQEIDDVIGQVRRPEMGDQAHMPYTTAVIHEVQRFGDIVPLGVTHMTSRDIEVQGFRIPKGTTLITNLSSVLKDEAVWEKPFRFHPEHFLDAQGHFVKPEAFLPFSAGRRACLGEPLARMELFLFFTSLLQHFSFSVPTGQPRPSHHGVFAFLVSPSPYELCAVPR
Cytochrome P450 3A4 (Homo sapiens), sequence (P08684 whole entry, looked up): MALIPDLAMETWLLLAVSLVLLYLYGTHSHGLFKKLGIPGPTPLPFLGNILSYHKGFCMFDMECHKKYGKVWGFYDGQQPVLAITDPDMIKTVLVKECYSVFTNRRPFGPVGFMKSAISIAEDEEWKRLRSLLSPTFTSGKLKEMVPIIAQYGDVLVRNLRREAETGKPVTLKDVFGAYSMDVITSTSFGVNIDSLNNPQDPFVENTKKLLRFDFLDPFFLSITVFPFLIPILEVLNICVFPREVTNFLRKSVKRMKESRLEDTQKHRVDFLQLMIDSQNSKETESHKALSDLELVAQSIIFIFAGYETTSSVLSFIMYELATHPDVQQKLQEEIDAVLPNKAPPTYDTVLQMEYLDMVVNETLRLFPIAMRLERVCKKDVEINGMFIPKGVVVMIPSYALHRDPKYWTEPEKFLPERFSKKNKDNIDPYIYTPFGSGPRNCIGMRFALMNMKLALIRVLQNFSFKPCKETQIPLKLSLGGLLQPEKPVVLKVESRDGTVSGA

Take `COc1cc(C[C@H](C)N)c(OC)cc1C`: the values for the max response in [1] and in [3] were -10.7% (inactive) and -5.3% (inactive), respectively. In addition, the Potency entry in assay [2], in assay [4] and in assay [5] was “inactive” each time.

Turning to `CCCCNC(C)(C)[P+](=O)O`, the values for the max response in assay [1] and in assay [3] were -17.6% (inactive) and 5.36% (inactive), respectively. For the same compound, the Potency entry in assay [2], in assay [6], in assay [8], in assay [4] and in [5] was “inactive” each time. Moreover, the result in [7] was inactive.

As for `COC(=O)[C@H]1[C@@H](OC(=O)c2ccccc2)C[C@@H]2CC[C@H]1N2C`, the max response in assay [1] is -15.4% (inactive); in [3], 1.68% (inactive). Besides, the Potency entry in assay [2], in [9], in assay [10], in assay [11], in assay [12] and in assay [13] was “inactive” throughout. The Potency result in assay [15], in [17], in [19], in [20], in assay [4] and in assay [5] was “inactive” throughout. Moreover, the outcome in assay [14] and in assay [16] was “inactive [at 114 µM]” throughout. Also, the activity change, negative = inhibition in assay [18] was -14.7% [at 114 µM].

In the case of `CC(=O)[C@@]1(O)CC[C@H]2[C@@H]3CCC4=CC(=O)CC[C@]4(C)C3(F)[C@@H](O)C[C@@]21C` (some centres undefined), the max response in [1] was 7.59% (inactive); in assay [3], -10.8% (inactive). Moreover, the outcome in assay [14] and in assay [16] was inactive. The Potency entry in assay [15], in assay [17], in assay [4] and in [5] was “inactive” in each case. For the same compound, the activity change, negative = inhibition in assay [18] was -3.62%.

`CC(C)=CCN1CC[C@]2(C)c3cc(O)ccc3C[C@H]1[C@H]2C`: the max response in assay [1] was 2.13% (inactive); in [3], -17.1% (inactive). The call in assay [14] and in [16] was inactive. Besides, the Potency entry in [15], in [17], in [19], in assay [20] and in [5] was “inactive” throughout. In addition, the activity change, negative = inhibition in assay [18] is -30.2% [at 114 µM].
